# In ChEMBL document CHEMBL3988442, “University of Dundee, Small-Polar-MMV Screening Library” (2021):
# Screen size: about 69,000 compounds; about 1,000 (1.4%) showed an effect of 50% or more. The entries come from a sample that favours strong results as a whole.
# Tested on: Leishmania donovani
# Experiment: Leishmania intramacrophage assay
# Format: functional, organism-based
# Set-up: scale not given: in the data most compounds retested in dose-response had high values
structure (smiles),measurement,setting,value
CCc1noc(C)c1C(=O)N(C)Cc1ncc(C)c(OC)c1C,Percent Effect,"30 µM, 30.03 µM",17.33%
CN(CCCC#N)C1CCCN(Cc2noc(C3CC3)n2)C1 (centres undefined),Percent Effect,"30 µM, 30.03 µM",35.66%
Cc1cccnc1CC(C)N(C)C(=O)c1cccs1 (centres undefined),Percent Effect,"30.3 µM, […]",22.03%
CNC(=O)c1cnc(/C=C/c2cc(OC)c(O)c(OC)c2)s1,Percent Effect,"30.3 µM, […]",3.705%
CCn1cc(NC(=O)C(C)n2ncc(Cl)c2C)c(C(=O)NCC(C)C)n1 (centres undefined),Percent Effect,"30.3 µM, […]",23.51%
CC(Oc1ccc2c(c1)OCO2)C(=O)N1CCC(N2CCCC2)CC1 (centres undefined),Percent Effect,"30.3 µM, […]",30.73%
CCN(Cc1nonc1C)C(=O)c1ccc(Br)o1,Percent Effect,"30.3 µM, […]",25.68%
O=C(O)C(F)(F)F.O=C1[C@H]2CN(CC3CCOCC3)C[C@H]2CN1Cc1cccc(F)c1,Percent Effect,"30.3 µM, […]",2.876%
CN1CCC2(CCCN(c3nccc(C(F)(F)F)n3)C2)CC1.O=C(O)C(F)(F)F,Percent Effect,"30.3 µM, […]",21.14%
CC(C)N1CCC2(CCCN(c3nccc(C(F)(F)F)n3)C2)CC1.O=C(O)C(F)(F)F,Percent Effect,"30.3 µM, […]",54.65%
O=C(O)C(F)(F)F.O=C(O)C(F)(F)F.c1cnc(N2CCCC3(CCN(c4ncccn4)C3)C2)nc1 (centres undefined),Percent Effect,"30.3 µM, […]",12.64%
O=C(c1ccccc1OCC1CC1)N1CCCC(n2ccnc2)C1 (centres undefined),Percent Effect,"30 µM, 30.03 µM",5.028%
Cc1cc(C)n(C2=NC(NCCC(C)C)c3c(sc4c3CCCC4)N2)n1 (centres undefined),Percent Effect,"30.3 µM, […]",29.71%
Cc1cc(C)n(-c2nc(NCCCO)c3c4c(sc3n2)CCCC4)n1,Percent Effect,"30.3 µM, […]",97.76%
Cc1nc(CN2CCCC2C(=O)OCc2ccccc2)oc1C (centres undefined),Percent Effect,"30.3 µM, […]",0.6047%
CC1COCCN1Cc1nc(-c2ccc(F)cc2)no1 (centres undefined),Percent Effect,30 µM,12.83%
O=C1NCCN1C1CCN(Cc2nc(-c3ccc(F)cc3)no2)CC1,Percent Effect,30 µM,36.95%
c1cc(C2CCN(Cc3nc(C4CC4)no3)CC2)[nH]n1,Percent Effect,"30.3 µM, […]",12.31%
Cc1cccc(-c2noc(CN3CCC(c4ccn[nH]4)CC3)n2)c1,Percent Effect,"30.3 µM, […]",43.8%
Cc1ccccc1-c1noc(CN2CCC(c3ccn[nH]3)CC2)n1,Percent Effect,"30.3 µM, […]",-17.93%
c1ccc(-c2cc(CN3CCC(c4ccn[nH]4)CC3)on2)cc1,Percent Effect,"30 µM, 30.03 µM",56.61%
Fc1ccc(-c2noc(CN3CCC(c4cc[nH]n4)CC3)n2)cc1,Percent Effect,"30.3 µM, […]",54.52%
c1ccc(-c2noc(CN3CCC(c4ccn[nH]4)CC3)n2)cc1,Percent Effect,"30 µM, 30.03 µM",52.27%
Cc1ccc(-c2noc(CN3CCC(c4ccn[nH]4)CC3)n2)cc1,Percent Effect,"30.3 µM, […]",12.54%
CC(C)c1cc(C(=O)NCCc2nc(-c3ccncc3)n[nH]2)[nH]n1,Percent Effect,"30.3 µM, […]",-0.4105%
Cc1cc(SC(C)(C)C)ccc1NC(C)C(=O)NC(N)=O (centres undefined),Percent Effect,"30.3 µM, […]",-16.97%
Cc1nc(C2CCCC2)sc1C(N)=O,Percent Effect,"30.3 µM, […]",-15.57%
Cc1cnn(CC2CCCN2c2ncnc3ccsc23)c1 (centres undefined),Percent Effect,30 µM,46.26%
CCCNC(=O)COc1cccc(-c2nc(C(C)C)no2)c1,Percent Effect,"30.3 µM, […]",13.17%
NCCc1nc(N[C@@H](CO)c2ccccc2)c2ccccc2n1,Percent Effect,"30.3 µM, […]",7.922%
CCC(Nc1nc(CCN)nc2ccccc12)c1cc(C)ccn1 (centres undefined),Percent Effect,"30.3 µM, […]",19.32%
CCC(Nc1nc(CCN)nc2ccccc12)c1cccs1 (centres undefined),Percent Effect,"30.3 µM, […]",67.47%
CC1c2ncc(Cn3cccn3)n2CCN1S(=O)(=O)C1CC1 (centres undefined),Percent Effect,"30.3 µM, […]",4.524%
Cc1ccc2oc(CN3CCC(C(=O)O)(n4ccnc4)CC3)c(C)c2c1,Percent Effect,"30.3 µM, […]",21.21%
CN(C)C[C@@H]1C[C@@H]2CN(Cc3nccn3C)CC[C@@H]2N1CC1CC1,Percent Effect,"30.3 µM, […]",27%
CC(C)C(=O)N1CCN(c2ncnc3cc4c(cc23)OCCO4)CC1,Percent Effect,"30.3 µM, […]",56.87%
CCC(=O)N1CCN(c2ncnc3cc4c(cc23)OCCO4)CC1,Percent Effect,"30.3 µM, […]",-95.64%
CC(=O)N1CCN(c2ncnc3cc4c(cc23)OCCO4)CC1,Percent Effect,"30.3 µM, […]",39.4%
COc1cc2cc(C(=O)N[C@@H](C)C(=O)O)n(C)c2c(OC)c1OC,Percent Effect,"30 µM, 30.03 µM",2.156%
O=C(c1cccnc1)N1CCc2onc(CN3CCCC3)c2C1,Percent Effect,"30.3 µM, […]",14.82%
Cc1nnc2n1CCN(CC(O)CN1CCC(C)CC1)C2 (centres undefined),Percent Effect,"30.3 µM, […]",33.92%
CCC(CN1CCCC1)n1cncc1-c1cnn(-c2ccc(F)cc2)c1.Cl (centres undefined),Percent Effect,"30.3 µM, […]",14.1%
COc1c(C)cnc(CN(C)C2CCOC3(CCOCC3)C2)c1C (centres undefined),Percent Effect,"30.3 µM, […]",5.753%
COc1c(C)cnc(CN(C)C2CCN(C3CCOCC3)CC2)c1C,Percent Effect,"30.3 µM, […]",38.73%
COc1c(C)cnc(CN(C)C2CCCCC2)c1C,Percent Effect,"30.3 µM, […]",77.94%
CC(Cn1cccn1)C(=O)N1CCCN(Cc2cscn2)CC1 (centres undefined),Percent Effect,"30.3 µM, […]",10.45%
O=C(c1cccs1)N1CCc2c(nc(N3CCCC3)[nH]c2=O)C1,Percent Effect,"30.3 µM, […]",-25.29%
CN(C)C(=O)C1CCN(Cn2nc(-c3ccc(F)cc3)oc2=O)CC1,Percent Effect,30 µM,-5.064%
c1cnnc(N2CCCC(NCc3nc(-c4ccsc4)no3)C2)c1 (centres undefined),Percent Effect,"30.3 µM, […]",12.92%
CN1CCN(c2ncc(CNCCCc3cccc(F)c3)cn2)CC1,Percent Effect,"30.3 µM, […]",20.79%
CC(NCc1ccncc1)c1ccc(N2CCN(C)CC2)c(F)c1.Cl (centres undefined),Percent Effect,"30.3 µM, […]",-0.6983%
CC(NCc1cnc(N2CCN(C)CC2)nc1)c1ccc(F)cc1 (centres undefined),Percent Effect,"30.3 µM, […]",58.55%
Cc1ccc2c(c1)C(NCc1nccn1Cc1ccccc1)CCCO2 (centres undefined),Percent Effect,"30.3 µM, […]",23.59%
Cn1ccnc1CNC1CCCOc2c1ccc1ccccc21 (centres undefined),Percent Effect,"30.3 µM, […]",20.1%
Cc1ccc2c(c1)OCCCC2NCc1nccn1CC(C)C (centres undefined),Percent Effect,"30.3 µM, […]",9.865%
Cc1ccc2c(c1)OCCCC2NCc1nccn1Cc1ccccc1 (centres undefined),Percent Effect,"30.3 µM, […]",50.6%
c1ccc(Cn2ccnc2CNC2CCCOc3ccccc32)cc1 (centres undefined),Percent Effect,"30.3 µM, […]",4.41%
Cc1cccc2c1OCCCC2NCc1nccn1Cc1ccccc1 (centres undefined),Percent Effect,"30.3 µM, […]",82.89%
Cc1noc([C@@]23CCO[C@@H]2CCN(C(=O)CCC(C)C)C3)n1,Percent Effect,"30.3 µM, […]",-4.868%
COCCN(CCC#N)S(=O)(=O)c1ccc(F)cc1Cl,Percent Effect,"30.3 µM, […]",-7.04%
Cc1nc(CNC(=O)Cn2nc(-c3ccc(F)cc3)oc2=O)cs1,Percent Effect,"30 µM, 30.03 µM",-4.773%
COc1ccc(-c2cn(CCSc3ncn[nH]3)nn2)cn1,Percent Effect,"30.3 µM, […]",35.9%
Cc1nn(C)c(C)c1CN(C(=O)c1cc(Cl)c[nH]c1=O)C(C)C,Percent Effect,"30.3 µM, […]",14.01%
Cc1ncc2c(n1)CCCC2NC(=O)c1ccc(Cn2cccn2)cc1 (centres undefined),Percent Effect,"30.3 µM, […]",26.01%
CCCn1nc(C)c2c(C(F)F)cc(=O)n(CC(=O)O)c21,Percent Effect,"30.3 µM, […]",18.18%
COC(=O)Cn1c(=O)cc(C(F)F)c2c(C)nn(CC(F)F)c21,Percent Effect,"30.3 µM, […]",51.48%
Cc1nn(CC(F)F)c2c1c(C(F)F)cc(=O)n2CC(=O)O,Percent Effect,"30.3 µM, […]",-4.895%
CC1(C)CN(C(CNS(C)(=O)=O)c2ccc(Cl)cc2)CCO1 (centres undefined),Percent Effect,"30.3 µM, […]",30.45%
O=C(Cc1ccc(F)cc1)N1CCn2c(Cn3cncn3)cnc2C1,Percent Effect,"30.3 µM, […]",5.226%
CCc1nc2n(n1)CC(NCc1nc(-c3ccccn3)no1)CC2 (centres undefined),Percent Effect,30 µM,-15.89%
CC(=O)N1CC(C(=O)N2CCCC(Cn3ccnc3C)C2)C1 (centres undefined),Percent Effect,"30.3 µM, […]",46.71%
Cc1noc(C)c1CC(=O)N1CCCC(Cn2ccnc2C)C1 (centres undefined),Percent Effect,"30.3 µM, […]",14.7%
Cc1nccn1CC1CCCN(C(=O)Cc2ccsc2)C1 (centres undefined),Percent Effect,"30.3 µM, […]",72.54%
COc1ccc(CN2CCN(S(=O)(=O)c3cc(C(=O)O)cs3)CC2)cc1,Percent Effect,"30.3 µM, […]",15%
Cn1cc(C(=O)N2CC[C@@H]3[C@@H]2CCN3c2ccccn2)cn1,Percent Effect,"30.3 µM, […]",28.1%
CC(=O)NCCCOc1c(C)cccc1Cl,Percent Effect,"30.3 µM, […]",16.58%
Cc1ccc(C(=O)N2CCC3(CCC(=O)N(CCN(C)C)C3)CC2)nc1,Percent Effect,"30.3 µM, […]",0.8363%
CCN1CCCC1Cn1ccc2ccc(C(=O)OC)cc2c1=O (centres undefined),Percent Effect,"30.3 µM, […]",-29.19%
CCc1ccc2nc(NCCOCCO)cc(C)c2c1,Percent Effect,"30.3 µM, […]",19.28%
CCc1ccc2nc(NCC(O)CO)cc(C)c2c1 (centres undefined),Percent Effect,"30.3 µM, […]",21.82%
CCc1ccc2nc(NCCCN(CCO)CCO)cc(C)c2c1,Percent Effect,"30.3 µM, […]",97.87%
CCc1ccc(CN2Cc3nccn3CC(Cn3cncn3)C2)o1.O=C(O)C(F)(F)F (centres undefined),Percent Effect,"30.3 µM, […]",27.46%
COc1cccc(COCC(=O)N2CCC(CC(N)=O)CC2)c1,Percent Effect,"30 µM, 30.03 µM",-26.96%
Cc1c(C)n(Cc2ccccn2)c2nc3c(c(N)c12)CCCCCC3,Percent Effect,"30.3 µM, […]",8.308%
Cc1c(C)n(-c2ccccn2)c2nc3c(c(N)c12)CCCCC3,Percent Effect,"30.3 µM, […]",70.72%
Cc1c(C)n(-c2ccccn2)c2nc3c(c(N)c12)CCCC3,Percent Effect,"30 µM, 30.03 µM",43.5%
CC1CN(C)c2ccccc2CN1C(=O)c1ccc[nH]1 (centres undefined),Percent Effect,"30 µM, 30.03 µM",18.04%
COCCn1cnc2ccc(NC(=O)c3ccc(OC)cc3)cc2c1=O,Percent Effect,"30.3 µM, […]",23.03%
Cn1ccnc1COc1ccc(COC(=O)C2CCCO2)cc1 (centres undefined),Percent Effect,"30.3 µM, […]",-0.4672%
Cc1c(CC(C#N)C(=O)Nc2cccc(O)c2)cnn1C (centres undefined),Percent Effect,"30.3 µM, […]",-22.11%
COC(=O)Nc1nc2c(s1)CN(C(=O)NCc1cccs1)CC2,Percent Effect,"30.3 µM, […]",-0.9773%
COc1ccc(Cl)cc1NC(=O)N1CCc2nc(NC(C)=O)sc2C1,Percent Effect,"30.3 µM, […]",55.24%
COc1ccc(Cl)cc1NC(=O)CN1CCc2nc(NC(C)=O)sc2C1,Percent Effect,"30.3 µM, […]",-8.893%
Cn1ccnc1CN1CCCN(C(=O)c2ccc(O)nc2)CC1,Percent Effect,30 µM,25.73%
Cc1nc2sccn2c1CN(CCCN(C)C)Cc1ccco1.O=C(O)CC(O)(CC(=O)O)C(=O)O,Percent Effect,"30.3 µM, […]",41.01%
CC[C@@]1(O)CCN(C(=O)CCc2cnn(C)c2)C[C@H]1O,Percent Effect,"30.3 µM, […]",28.56%
COc1ccc(C(C)NCCc2ccc(NC(C)=O)cc2)cc1F (centres undefined),Percent Effect,"30.3 µM, […]",23.19%
COc1ccc(C(C)NCc2nnc(C)s2)cc1F (centres undefined),Percent Effect,"30.3 µM, […]",13.85%
COc1ccc(C(C)NCCC(N)=O)cc1F (centres undefined),Percent Effect,"30.3 µM, […]",52.68%
CCSc1cc(C(=O)NCCc2nnc(-c3ccco3)[nH]2)ccn1,Percent Effect,"30.3 µM, […]",-0.0887%
CN(CCn1nc2ccccn2c1=O)CC(=O)N(C)C1CCCCC1,Percent Effect,"30.3 µM, […]",4.76%
Cc1nc(N2CCCC2)ncc1-c1cc(O)nc(N2CCCC2)n1,Percent Effect,"30 µM, 30.03 µM",15.83%
Cc1nc(N2CCCC2)ncc1-c1cc(O)nc(N2CCN(C)CC2)n1,Percent Effect,"30.3 µM, […]",59.07%
Cc1nc(N2CCCC2)ncc1-c1cc(O)nc(N2CCCCC2)n1,Percent Effect,"30.3 µM, […]",-14.51%
